Assay results taken from the supplement of paper PMC10849652.
About 8,800 targets were measured; listed, in parts, are those with a hit and a random draw of the rest. About 0.5% of all pairs of compound and target were hits. Values without a mark were called inactive.

Tests used:
Assay in all cases: log2 fold change, soluble protein after heating vs DMSO (PISA); higher = thermal stabilisation; K562 lysate, 10 uM; active = over 0.2 and 3.5 SD of the protein, either way, in both replicates (recomputed)
vemurafenib = compound: CCCS(=O)(=O)Nc1ccc(F)c(C(=O)c2c[nH]c3ncc(-c4ccc(Cl)cc4)cc23)c1F [vemurafenib]
Procedure, shortened: (§1)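 K562 pellets were dounce-homogenised in PBS pH 7.4 with 1 mM MgCl2, and the crude extract at 1 mg/mL protein was treated with 10 μM compound for 30 min. Aliquots were heated for 3 min across 48°C-58°C, pooled, and brought to 0.5% NP-40 at 4°C; soluble protein was the supernatant after 21,000xg for 90 min. Soluble protein was quantified by TMTpro 16plex LC-MS/MS with channel sums equalised, and reported as log2 fold change in thermal stability against DMSO controls, with values from duplicates.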

[1] = compound: CCCS(=O)(=O)Nc1ccc(F)c(C(=O)c2c[nH]c3ncc(Cl)cc23)c1F
Procedure, shortened: as §1

barasertib = compound: CCN(CCCOc1ccc2c(Nc3cc(CC(=O)Nc4cccc(F)c4)[nH]n3)ncnc2c1)CCOP(=O)(O)O [barasertib]
Procedure, shortened: as §1

[2] = compound: CC[C@@H]1C(=O)N(C)c2cnc(Nc3ccc(C(=O)NC4CCN(C)CC4)cc3OC)nc2N1C1CCCC1
Procedure, shortened: as §1

volasertib = compound: CC[C@@H]1C(=O)N(C)c2cnc(Nc3ccc(C(=O)N[C@H]4CC[C@H](N5CCN(CC6CC6)CC5)CC4)cc3OC)nc2N1C(C)C [volasertib]
Procedure, shortened: as §1

[3] = compound: CCn1c(C(=O)N(C2CC2)C2CC2)cc2c3c(ncn3C)c(Nc3cc(C)n(C)n3)nc21
Procedure, shortened: as §1

[4] = compound: CCn1cc(-c2ccnc3[nH]c(-c4cccc(CN(C)C)c4)cc23)c(-c2ccc(NC(=O)N(C)C)cc2)n1
Procedure, shortened: as §1

[5] = compound: CN1CCC(CNc2ccc3ncc(-c4cccc(OC(F)(F)F)c4)n3n2)CC1
Procedure, shortened: as §1

saracatinib = compound: CN1CCN(CCOc2cc(OC3CCOCC3)c3c(Nc4c(Cl)ccc5c4OCO5)ncnc3c2)CC1 [saracatinib]
Procedure, shortened: as §1

sotrastaurin = compound: CN1CCN(c2nc(C3=C(c4c[nH]c5ccccc45)C(=O)NC3=O)c3ccccc3n2)CC1 [sotrastaurin]
Procedure, shortened: as §1

Sequence of UniProt Q9UBM7 (Q9UBM7 whole entry, looked up): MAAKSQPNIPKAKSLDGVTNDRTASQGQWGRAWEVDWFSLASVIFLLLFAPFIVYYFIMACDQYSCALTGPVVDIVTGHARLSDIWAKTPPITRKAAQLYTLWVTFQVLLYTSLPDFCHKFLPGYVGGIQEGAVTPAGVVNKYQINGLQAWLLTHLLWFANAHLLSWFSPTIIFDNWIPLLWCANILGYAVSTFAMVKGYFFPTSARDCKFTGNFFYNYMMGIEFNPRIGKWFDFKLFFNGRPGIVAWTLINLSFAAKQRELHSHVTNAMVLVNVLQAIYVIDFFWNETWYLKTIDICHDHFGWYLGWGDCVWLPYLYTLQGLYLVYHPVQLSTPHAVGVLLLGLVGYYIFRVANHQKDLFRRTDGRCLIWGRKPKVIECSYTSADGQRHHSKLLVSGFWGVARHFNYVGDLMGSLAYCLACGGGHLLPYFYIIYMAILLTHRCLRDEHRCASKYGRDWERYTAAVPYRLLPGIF
Sequence of UniProt P31146 (P31146 whole entry, looked up): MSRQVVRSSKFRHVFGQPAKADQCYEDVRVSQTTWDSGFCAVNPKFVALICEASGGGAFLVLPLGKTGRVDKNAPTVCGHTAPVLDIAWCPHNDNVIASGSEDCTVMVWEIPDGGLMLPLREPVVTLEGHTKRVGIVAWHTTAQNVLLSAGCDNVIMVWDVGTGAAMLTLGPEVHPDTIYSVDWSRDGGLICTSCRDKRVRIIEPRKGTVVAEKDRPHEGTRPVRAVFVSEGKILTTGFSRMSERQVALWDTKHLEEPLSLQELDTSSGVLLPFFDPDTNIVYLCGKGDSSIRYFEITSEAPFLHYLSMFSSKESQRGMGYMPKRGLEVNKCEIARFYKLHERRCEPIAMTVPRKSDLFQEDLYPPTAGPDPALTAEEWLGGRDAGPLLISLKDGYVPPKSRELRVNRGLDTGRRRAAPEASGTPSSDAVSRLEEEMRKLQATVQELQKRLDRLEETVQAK
Sequence of UniProt Q96LJ7 (Q96LJ7 whole entry, looked up): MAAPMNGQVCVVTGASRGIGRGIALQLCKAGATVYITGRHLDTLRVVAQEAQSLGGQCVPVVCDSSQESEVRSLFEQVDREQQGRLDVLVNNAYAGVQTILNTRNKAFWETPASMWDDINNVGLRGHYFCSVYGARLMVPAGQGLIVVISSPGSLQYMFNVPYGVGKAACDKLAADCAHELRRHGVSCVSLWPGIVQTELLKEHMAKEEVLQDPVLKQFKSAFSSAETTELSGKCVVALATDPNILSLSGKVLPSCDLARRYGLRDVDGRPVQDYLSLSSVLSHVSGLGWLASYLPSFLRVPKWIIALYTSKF
Sequence of UniProt Q9HCG8 (Q9HCG8 whole entry, looked up): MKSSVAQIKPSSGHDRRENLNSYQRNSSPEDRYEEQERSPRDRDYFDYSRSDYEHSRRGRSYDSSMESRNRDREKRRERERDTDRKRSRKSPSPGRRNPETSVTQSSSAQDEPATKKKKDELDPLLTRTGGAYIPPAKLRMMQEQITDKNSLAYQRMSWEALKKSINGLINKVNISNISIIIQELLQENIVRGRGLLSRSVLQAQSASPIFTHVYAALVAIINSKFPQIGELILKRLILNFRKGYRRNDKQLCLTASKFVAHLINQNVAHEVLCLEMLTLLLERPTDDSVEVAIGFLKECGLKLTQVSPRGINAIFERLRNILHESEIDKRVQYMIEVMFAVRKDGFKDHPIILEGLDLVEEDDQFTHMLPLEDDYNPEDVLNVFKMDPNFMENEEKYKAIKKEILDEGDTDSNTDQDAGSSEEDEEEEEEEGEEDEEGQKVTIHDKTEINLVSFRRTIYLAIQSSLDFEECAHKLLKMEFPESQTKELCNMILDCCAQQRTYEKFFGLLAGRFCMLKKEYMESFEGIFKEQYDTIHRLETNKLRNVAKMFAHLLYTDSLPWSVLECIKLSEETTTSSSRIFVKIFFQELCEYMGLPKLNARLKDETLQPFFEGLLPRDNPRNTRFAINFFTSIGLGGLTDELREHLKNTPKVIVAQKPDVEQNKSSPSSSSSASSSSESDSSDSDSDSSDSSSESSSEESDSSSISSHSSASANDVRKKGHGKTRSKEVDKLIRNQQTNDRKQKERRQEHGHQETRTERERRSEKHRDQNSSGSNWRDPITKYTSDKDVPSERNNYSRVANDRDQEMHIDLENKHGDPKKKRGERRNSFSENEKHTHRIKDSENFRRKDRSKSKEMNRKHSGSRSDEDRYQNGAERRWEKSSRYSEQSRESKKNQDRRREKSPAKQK
Sequence of UniProt Q9H3Z4 (Q9H3Z4 whole entry, looked up): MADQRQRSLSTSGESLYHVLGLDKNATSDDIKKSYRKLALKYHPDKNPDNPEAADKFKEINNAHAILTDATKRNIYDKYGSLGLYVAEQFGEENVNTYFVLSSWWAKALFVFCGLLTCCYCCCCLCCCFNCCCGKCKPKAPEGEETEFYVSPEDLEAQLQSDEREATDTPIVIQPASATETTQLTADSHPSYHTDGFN
Sequence of UniProt O60762 (O60762 whole entry, looked up): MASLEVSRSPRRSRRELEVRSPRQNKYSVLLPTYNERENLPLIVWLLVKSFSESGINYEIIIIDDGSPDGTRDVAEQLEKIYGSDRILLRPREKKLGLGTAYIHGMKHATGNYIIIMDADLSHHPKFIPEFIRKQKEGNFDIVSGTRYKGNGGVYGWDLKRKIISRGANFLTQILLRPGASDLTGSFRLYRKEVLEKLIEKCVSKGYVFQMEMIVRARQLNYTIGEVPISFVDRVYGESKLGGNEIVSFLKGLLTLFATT
Sequence of UniProt Q96MX0 (Q96MX0 whole entry, looked up): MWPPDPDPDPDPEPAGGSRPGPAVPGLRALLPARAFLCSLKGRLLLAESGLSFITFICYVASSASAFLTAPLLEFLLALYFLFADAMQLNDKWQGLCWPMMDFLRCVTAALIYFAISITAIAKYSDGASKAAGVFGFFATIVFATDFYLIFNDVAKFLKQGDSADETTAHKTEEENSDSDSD
Sequence of UniProt O15111 (O15111 whole entry, looked up): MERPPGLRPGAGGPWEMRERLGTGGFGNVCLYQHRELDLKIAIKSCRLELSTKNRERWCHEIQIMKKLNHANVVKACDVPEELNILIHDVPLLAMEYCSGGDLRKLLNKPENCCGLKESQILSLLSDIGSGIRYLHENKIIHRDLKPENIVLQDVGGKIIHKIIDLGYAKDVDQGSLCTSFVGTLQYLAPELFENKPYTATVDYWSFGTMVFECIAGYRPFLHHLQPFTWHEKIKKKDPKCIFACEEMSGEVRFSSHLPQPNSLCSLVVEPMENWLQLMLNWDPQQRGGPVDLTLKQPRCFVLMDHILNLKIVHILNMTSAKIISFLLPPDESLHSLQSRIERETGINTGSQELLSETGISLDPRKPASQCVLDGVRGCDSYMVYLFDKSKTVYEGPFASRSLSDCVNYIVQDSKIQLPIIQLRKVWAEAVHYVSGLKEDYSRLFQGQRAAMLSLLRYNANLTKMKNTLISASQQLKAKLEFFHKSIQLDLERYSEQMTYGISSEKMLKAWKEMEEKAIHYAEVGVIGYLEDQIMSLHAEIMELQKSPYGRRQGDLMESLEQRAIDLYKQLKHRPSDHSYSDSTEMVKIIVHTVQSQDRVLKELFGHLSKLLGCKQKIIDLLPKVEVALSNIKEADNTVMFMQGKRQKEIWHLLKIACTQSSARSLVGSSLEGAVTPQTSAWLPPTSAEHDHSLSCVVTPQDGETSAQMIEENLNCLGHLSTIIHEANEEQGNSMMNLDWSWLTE
Sequence of UniProt O75534 (O75534 whole entry, looked up): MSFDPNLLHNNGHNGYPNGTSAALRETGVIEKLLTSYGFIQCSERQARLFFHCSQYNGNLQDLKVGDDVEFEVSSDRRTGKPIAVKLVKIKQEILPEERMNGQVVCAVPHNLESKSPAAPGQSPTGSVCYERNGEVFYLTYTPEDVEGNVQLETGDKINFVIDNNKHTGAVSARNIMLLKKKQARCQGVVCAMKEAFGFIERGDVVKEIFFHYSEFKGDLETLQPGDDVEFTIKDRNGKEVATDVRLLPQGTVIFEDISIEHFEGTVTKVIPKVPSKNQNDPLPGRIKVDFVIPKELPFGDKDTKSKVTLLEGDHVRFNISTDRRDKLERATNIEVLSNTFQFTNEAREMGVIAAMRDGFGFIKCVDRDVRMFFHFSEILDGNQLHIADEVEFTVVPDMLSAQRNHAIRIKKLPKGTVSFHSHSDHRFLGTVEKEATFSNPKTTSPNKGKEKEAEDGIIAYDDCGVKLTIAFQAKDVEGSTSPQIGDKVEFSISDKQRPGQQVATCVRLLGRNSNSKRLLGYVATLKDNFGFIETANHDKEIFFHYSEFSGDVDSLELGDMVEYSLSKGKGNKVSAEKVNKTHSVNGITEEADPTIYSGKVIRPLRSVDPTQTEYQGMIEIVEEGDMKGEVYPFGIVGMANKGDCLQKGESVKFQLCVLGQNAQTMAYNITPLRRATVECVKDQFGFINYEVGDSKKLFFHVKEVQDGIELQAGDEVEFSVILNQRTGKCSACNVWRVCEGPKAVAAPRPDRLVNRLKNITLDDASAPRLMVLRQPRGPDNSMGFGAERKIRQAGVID
Sequence of UniProt Q9UHD1 (Q9UHD1 whole entry, looked up): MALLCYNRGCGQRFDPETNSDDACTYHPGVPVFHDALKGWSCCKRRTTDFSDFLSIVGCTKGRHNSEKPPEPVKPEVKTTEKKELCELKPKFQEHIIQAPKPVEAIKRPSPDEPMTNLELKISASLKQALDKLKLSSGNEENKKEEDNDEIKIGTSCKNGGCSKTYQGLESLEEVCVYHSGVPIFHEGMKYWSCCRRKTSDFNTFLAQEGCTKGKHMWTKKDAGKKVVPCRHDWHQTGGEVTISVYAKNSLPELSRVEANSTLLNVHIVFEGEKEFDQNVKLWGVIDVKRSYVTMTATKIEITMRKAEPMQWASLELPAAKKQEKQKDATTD
Sequence of UniProt O15247 (O15247 whole entry, looked up): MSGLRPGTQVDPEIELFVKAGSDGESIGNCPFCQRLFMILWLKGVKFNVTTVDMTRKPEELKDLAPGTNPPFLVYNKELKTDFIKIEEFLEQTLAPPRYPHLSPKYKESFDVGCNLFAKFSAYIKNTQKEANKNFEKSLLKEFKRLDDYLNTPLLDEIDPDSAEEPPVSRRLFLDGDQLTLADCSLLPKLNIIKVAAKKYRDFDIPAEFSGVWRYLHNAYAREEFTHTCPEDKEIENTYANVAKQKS

Row | Target | log2 fold change (vemurafenib) | log2 fold change [1] | log2 fold change (barasertib) | log2 fold change [2] | log2 fold change (volasertib) | log2 fold change [3] | log2 fold change [4] | log2 fold change [5] | log2 fold change (saracatinib) | log2 fold change (sotrastaurin)
1 | CIB1 (UniProt Q99828) | 0.096 | 0.027 | 0.155 | -0.013 | 0.008 | -0.047 | -0.028 | -0.028 | 0.017 | -0.077
2 | DHCR7 (UniProt Q9UBM7) | -0.02 | 0.004 | 0.029 | -0.061 | -0.036 | 0.025 | -0.033 | -0.069 | 0.017 | -0.041
3 | DNAJC5 (UniProt Q9H3Z4) | 0.001 | -0.02 | 0.008 | -0.031 | 0.012 | 0.015 | -0.476 (active) | 0.243 | 0.01 | 0.041
4 | CSTB (UniProt P04080) | 0.007 | 0.001 | 0.077 | 0.043 | 0.044 | -0.027 | -0.376 (active) | 0.174 | 0.013 | 0.086
5 | CLASP1 isoform 4 (UniProt Q7Z460) | 0.272 |  |  |  |  |  |  |  |  | 
6 | CTPS1 (UniProt P17812) | -0.008 | 0.016 | -0.024 | -0.065 | -0.04 | 0.026 | -0.041 | -0.011 | 0.007 | 0.021
7 | DHRS1 (UniProt Q96LJ7) | 0.436 | 0.187 | 0.053 | -0.045 | 0.012 | -0.029 | -0.042 | -0.05 | 0.001 | 0.026
8 | DENND4A isoform 2 (UniProt Q7Z401) | -0.024 | 0.024 | 0.029 | 0.011 | -0.069 | 0.004 | -0.132 | 0.099 | 0.059 | 0.025
9 | CWC22 (UniProt Q9HCG8) | 0.002 | 0.045 | 0.028 | -0.209 | -0.033 | 0.017 | 0.393 (active) | -0.273 (active) | -0.052 | -0.013
10 | DMXL1 (UniProt Q9Y485) | 0.024 | 0.028 | -0.005 | 0.015 | -0.06 | 0.026 | -0.017 | -0.004 | 0.002 | 0.023
11 | DCP2 (UniProt Q8IU60) | -0.05 | -0.038 | 0.014 | 0.016 | -0.061 | -0.028 | 0.059 | -0.13 | -0.023 | -0.01
12 | CLIC2 (UniProt O15247) | -0.004 | 0.007 | -0.039 | -0.014 | -0.011 | -0.006 | -0.064 | -0.005 | 0.015 | 0
13 | DMAC2L (UniProt Q99766) | 0.002 | 0.026 | 0.065 | 0.075 | -0.028 | 0.021 | -0.017 | 0.053 | 0.058 | -0.012
14 | CHUK (UniProt O15111) | 0.026 | 0.001 | 0.059 | -0.095 | -0.047 | -0.045 | 0.111 | -0.097 | 0.059 | 0.017
15 | CHURC1 isoform 2 (UniProt Q8WUH1) | 0.019 | -0.166 | 0.194 | 0.038 | 0.129 | 0.018 | -0.108 | 0.024 | -0.071 | -0.013
16 | DNAH10 (UniProt Q8IVF4) | 0.067 | 0 | 0.069 | 0.064 | 0.044 | -0.05 | -0.582 (active) | 0.139 | 0.022 | -0.029
17 | CORO1A (UniProt P31146) | -0.021 | -0.001 | 0.013 | 0.025 | -0.035 | 0.11 | -0.113 | 0.021 | -0.169 | -0.007
18 | DPM1 (UniProt O60762) | 0.055 | 0.004 | -0.021 | 0.039 | 0.001 | -0.012 | -0.013 | -0.058 | 0.036 | 0.028
19 | CSNK2B (UniProt P67870) | -0.042 | 0.03 | -0.032 | -0.007 | -0.038 | 0.015 | 0.01 | 0.124 | -0.066 | -0.029
20 | CMIP (UniProt Q8IY22) | 0.009 | 0.023 | 0.04 | -0.055 | -0.057 | 0.043 | -0.043 | -0.054 | 0.014 | 0.017
21 | CHMP4A isoform 2 (UniProt Q9BY43) | 0 | -0.002 | -0.053 | 0.064 | 0.039 | -0.002 | -0.278 (active) | 0.222 | 0.048 | 0.024
22 | COG6 (UniProt Q9Y2V7) | 0.062 | 0.013 | 0.072 | -0.004 | -0.046 | 0.015 | -0.116 | 0.017 | 0.073 | -0.017
23 | CMTM3 (UniProt Q96MX0) | 0.053 | -0.014 | -0.04 | -0.089 | 0.014 | 0.03 | 0.053 | -0.055 | 0.012 | -0.005
24 | CLASP1 (UniProt Q7Z460) | 0.025 | 0.013 | 0.048 | -0.03 | -0.018 | 0.039 | -0.043 | 0.042 | 0.028 | -0.022
25 | COASY isoform 2 (UniProt Q13057) | 0.076 | 0.017 | 0.011 | -0.075 | -0.098 | 0.034 | -0.063 | 0.038 | 0.021 | 0.079
26 | COG3 (UniProt Q96JB2) | 0.004 | 0.012 | 0.041 | -0.056 | -0.071 | 0.042 | -0.038 | 0.012 | 0.046 | 0.008
27 | DNAJC3 (UniProt Q13217) | -0.016 | 0.009 | 0.006 | 0.023 | -0.004 | 0.082 | 0.016 | -0.076 | 0.008 | -0.109
28 | CSDE1 isoform 4 (UniProt O75534) | -0.002 | 0.004 | 0.01 | -0.083 | -0.041 | 0.028 | 0.069 | -0.066 | 0.003 | -0.018
29 | CHORDC1 (UniProt Q9UHD1) | 0.017 | -0.003 | -0.029 | 0.009 | 0.02 | 0.002 | 0.288 (active) | -0.003 | -0.006 | -0.036
30 | CKS1B (UniProt P61024) | -0.047 | -0.029 | 0.029 | -0.031 | -0.018 | -0.017 | 0.391 (active) | -0.268 | 0.044 | 0.025
